“And” between values parts separate entries of the source, which are not always exact repeats. Identical values can stand only once. The campaign covered roughly 5,500 compounds. About 2,000 (36%) were called active. Not shown: some 18% with an inconclusive outcome. Rule as the data show it: active = normalized growth mostly below about 0.91 (no sharp cut-off); inconclusive = no clear call, values can overlap the other calls; inactive = mostly above about 0.92. Some of the results follow.
Assay: chemical genetic growth profiling, strain panel (AID 1159580);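 also: tested at 20 µM; growth read once vehicle control cultures reached saturation at 30 °C; 1 = growth at the plate median or of vehicle wells; lower values mean less growth of the strain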
Conditions: S. cerevisiae deletion strains, growth OD

Measured: normalized growth

C[n+]1ccccc1/C=N/O
inactive: locus YAL013W, strain DEP1, stronger effect = lower value 1.01 | locus YAL021C, strain ccr4, stronger effect = lower value 0.99 | locus YAL026C, strain drs2, stronger effect = lower value 1.02 | locus YAL030W, strain snc1, stronger effect = lower value 1 | locus YBL061C, strain skt5, stronger effect = lower value 0.992 | locus YBR009C, strain hhf1, stronger effect = lower value 1.03 | locus YBR021W, strain FUR4, stronger effect = lower value 0.985 | locus YBR023C, strain chs3, stronger effect = lower value 0.995 | locus YBR171W, strain sec66, stronger effect = lower value 1 | locus YBR229C, strain ROT2, stronger effect = lower value 1.01 | locus YBR231C, strain swc5, stronger effect = lower value 1.02 | locus YBR279W, strain paf1, stronger effect = lower value 1.01 | locus YCL011C, strain gbp2, stronger effect = lower value 1.01 | locus YCL016C, strain dcc1, stronger effect = lower value 1.01 | locus YCL029C, strain bik1, stronger effect = lower value 1.01 | locus YCL069W, strain vba3, stronger effect = lower value 1 | locus YCR088W, strain abp1, stronger effect = lower value 1 | locus YDL005C, strain med2, stronger effect = lower value 0.986 | locus YDL035C, strain GPR1, stronger effect = lower value 1.01 | locus YDL040C, strain nat1, stronger effect = lower value 1.01 | locus YDL074C, strain BRE1, stronger effect = lower value 1 | locus YDL101C, strain DUN1, stronger effect = lower value 1.01 | locus YDL134C, strain PPH21, stronger effect = lower value 0.997 | locus YDL185W, strain tfp1, stronger effect = lower value 0.999 | locus YDL192W, strain arf1, stronger effect = lower value 1 | locus YDR001C, strain nth1, stronger effect = lower value 0.997 | locus YDR069C, strain doa4, stronger effect = lower value 1.02 | locus YDR101C, strain arx1, stronger effect = lower value 1 | locus YDR137W, strain rgp1, stronger effect = lower value 1.01 | locus YDR150W, strain NUM1, stronger effect = lower value 1.01 | locus YDR159W, strain sac3, stronger effect = lower value 0.967 | locus YDR162C, strain NBP2, stronger effect = lower value 1.01 | locus YDR195W, strain ref2 0.999 | locus YDR297W, strain sur2, stronger effect = lower value 1.01 | locus YDR318W, strain mcm21, stronger effect = lower value 0.994 | locus YDR334W, strain swr1, stronger effect = lower value 1 | locus YDR335W, strain msn5, stronger effect = lower value 1.01 | locus YDR388W, stronger effect = lower value 0.996 | locus YDR392W, strain spt3, stronger effect = lower value 0.918 | locus YDR502C, strain sam2, stronger effect = lower value 1 | locus YEL003W, strain gim4, stronger effect = lower value 1.01 | locus YEL037C, strain rad23, stronger effect = lower value 0.998 | locus YEL061C, strain CIN8 (second series), stronger effect = lower value 1.02 | locus YEL061C, strain CIN8, stronger effect = lower value 1.01 | locus YER015W, strain faa2, stronger effect = lower value 1.01 | locus YER016W, strain bim1, stronger effect = lower value 0.991 | locus YER110C, stronger effect = lower value 1.01 | locus YER111C, strain swi4, stronger effect = lower value 1 | locus YER155C, strain BEM2 (second series), stronger effect = lower value 1.02 | locus YER155C, strain BEM2, stronger effect = lower value 0.998 | locus YER167W, strain BCK2, stronger effect = lower value 1.01 | locus YFR010W, strain ubp6, stronger effect = lower value 1.02 | locus YGL078C, strain dbp3, stronger effect = lower value 1.02 | locus YGL086W, strain mad1, stronger effect = lower value 1.01 | locus YGL167C, strain pmr1, stronger effect = lower value 1.01 | locus YGL173C, strain kem1, stronger effect = lower value 0.991 | locus YGL227W, strain vid30, stronger effect = lower value 0.994 | locus YGL240W, strain doc1, stronger effect = lower value 0.993 | locus YGL248W, strain PDE1, stronger effect = lower value 1.01 | locus YGL253W, strain hxk2, stronger effect = lower value 1.02 | locus YGR078C, strain PAC10, stronger effect = lower value 1.01 | locus YGR135W, strain pre9, stronger effect = lower value 1.01 | locus YGR229C, strain SMI1, stronger effect = lower value 1.02 | locus YGR252W, strain gcn5, stronger effect = lower value 0.954 | locus YHR013C, strain ard1, stronger effect = lower value 0.982 | locus YHR027C, strain rpn1, stronger effect = lower value 1 | locus YHR030C, strain SLT2, stronger effect = lower value 1.01 and 1 | locus YHR079C, strain IRE1 (second series), stronger effect = lower value 0.995 | locus YHR079C, strain IRE1, stronger effect = lower value 0.997 | locus YHR094C, strain hxt1, stronger effect = lower value 1 | locus YHR129C, strain ARP1, stronger effect = lower value 1.01 | locus YHR142W, strain chs7, stronger effect = lower value 1.02 | locus YHR200W, strain rpn10, stronger effect = lower value 0.99 | locus YIL066C, strain RNR3, stronger effect = lower value 1.01 | locus YIL073C, strain SPO22, stronger effect = lower value 0.996 | locus YIL125W, strain kgd1, stronger effect = lower value 0.985 | locus YIR030C, strain dcg1, stronger effect = lower value 1.01 | locus YJL092W, strain hpr5, stronger effect = lower value 1.01 | locus YJL095W, strain BCK1 (second series), stronger effect = lower value 0.99 | locus YJL095W, strain BCK1, stronger effect = lower value 1.01 | locus YJL115W, strain asf1, stronger effect = lower value 1.01 | locus YJL129C, strain trk1, stronger effect = lower value 1.01 | locus YJL134W, strain LCB3, stronger effect = lower value 1.01 | locus YJL154C, strain vps35, stronger effect = lower value 1.02 | locus YJL164C, strain tpk1, stronger effect = lower value 1 | locus YJL166W, strain qcr8, stronger effect = lower value 1.01 | locus YJL168C, strain set2, stronger effect = lower value 0.995 | locus YJL187C, strain SWE1 (second series), stronger effect = lower value 1.01 | locus YJR043C, strain POL32, stronger effect = lower value 0.995

Source: PubChem BioAssay AID1159580 (chemical genetic matrix, 2015)
